In ChEMBL document CHEMBL3988442, “University of Dundee, Small-Polar-MMV Screening Library” (2021):
Screen size: about 48,000 compounds; about 13,000 (27%) showed an effect of 50% or more. The list shows a part of the results.

system: Wolbachia pipientis; assay: Anti-Wolbachia Cell-Based Screen; format: functional; parameters: scale not given: in the data most compounds retested in dose-response had high values; conditions: 5 µM

| SMILES | Percent Effect [%] |
| --- | --- |
| O=C1NCCCCC1NS(=O)(=O)N1CCCCC1 (stereo unspecified) | 30.79 |
| COC(=O)c1cccc(C(=O)N2CCN(c3ccc(OC)cc3)CC2)n1 | 142.3 |
| CCc1ccc(O)c(C(=O)N2CCN(CC(=O)N3CCCCC3)CC2)c1 | -4.126 |
| Cc1ccc(CNS(=O)(=O)CCCC#N)cc1F | 111.5 |
| O=C(N1CCOCC1)[C@@]12CCO[C@@H]1CCN(CCN1CCCCC1)C2.O=C(O)C(F)(F)F.O=C(O)C(F)(F)F | 12.15 |
| COCCCS(=O)(=O)N1CCN(Cc2cccn2C)CC1 | -42.29 |
| O=C(c1nnn(-c2ccc(C(F)(F)F)cc2)n1)N1CC(O)C1 | 9.515 |
| Cc1nn(C)cc1S(=O)(=O)N[C@@H]1CC[C@@H](n2ccnc2C)[C@@H]1O | 99.22 |
| Cc1c[nH]nc1C1CCCN1Cc1nccn1C.O=CO (stereo unspecified) | 95.89 |
| Cc1cc(C(F)(F)F)nc(CCNC(C)Cn2cncn2)n1 (stereo unspecified) | 108.9 |
| CN(C)CCN(Cc1ccc(C(F)(F)F)cc1)C(=O)c1cc[nH]n1 | -18.8 |
| CS(=O)(=O)N1CC(c2nc[nH]n2)c2cc(C(=O)NC3CC3)ccc21 (stereo unspecified) | -11.05 |
| O=C(NCc1cnc2n1CCN(CC1CCOCC1)C2)c1ccno1.O=C(O)C(F)(F)F | -43.24 |
| OCC1COCCN(Cc2cc(C3CCCCC3)no2)C1 (stereo unspecified) | -1.346 |
| O=C(CN1CC(c2nc(Cc3ccccc3)no2)C1)NCC1CCCO1.O=C(O)C(=O)O (stereo unspecified) | 1.544 |
| COc1ccc(C2CCCN2c2nnc(C)s2)c(OC)c1 (stereo unspecified) | 6.611 |
| C[C@@H]1CN(c2ccc3c(Cl)ccnc3c2F)CC(C(N)=O)O1 (stereo partly specified) | -9.196 |
| O=C(Cc1csc(-c2ccc(Cl)cc2)n1)NC(C(=O)O)c1ccccc1 (stereo unspecified) | 14.14 |
| CN(C)C(CNCc1nc(-c2ccsc2)no1)c1cccc(F)c1 (stereo unspecified) | 29.87 |
| CC(C)(C)c1cn2nc(N3CCCC3Cn3cccn3)sc2n1 (stereo unspecified) | 7.986 |
| CNC(=O)c1cccnc1NCCOc1ccccc1 | 11.05 |
| CCn1cnnc1C1CCN(C(=O)c2ccc3c(c2)nnn3C)CC1 | 122.3 |

| SMILES | Percent Effect [%] |
| --- | --- |
| COc1cc(CNC2CCc3nc(C)nn3C2)cc2c1OCO2 (stereo unspecified) | 104.6 |
| CCc1ccc(CN(C)c2cc(COC)nc3ccnn23)cc1 | -31 |
| Cl.OC[C@H]1CC[C@]2(CC1)CN(Cc1ccsc1)Cc1ccccc1O2 | 114.5 |
| CC1c2ncc(Cn3cncn3)n2CCN1C(=O)C1CCOCC1 (stereo unspecified) | -2.006 |
| CC(C)c1noc(CCCC(=O)N2CCC(Cc3cccnc3)CC2)n1 | -13.45 |
| O=C(c1cc(-n2cccn2)ccc1Cl)N1CCC(N2CCCC2=O)CC1 | 95.9 |
| NC(=O)CCSCc1cc(Br)cc2cccnc12 | -18.43 |
| Cc1cnc(C)c(N2CCCC(C/C=C/c3ccccc3)(C(=O)O)C2)n1 (stereo unspecified) | -10.18 |
| CCC(CC)N(Cc1ccc2c(c1)OCO2)C(=O)c1ccc(=O)n(C)c1 | -1.967 |
| COc1cc(C2(C(=O)NC3CCN(CC4CC4)CC3)CC2)ccc1C | 28.82 |
| CN(C)C(C(=O)NCC1(C)COC1)c1cccc(F)c1 (stereo unspecified) | 3.319 |
| Cc1cccc(Cn2cc(C)c(N)n2)c1 | 142 |
| O=C1NCc2ccccc2CC12CCCN(Cc1ccsc1)C2 (stereo unspecified) | 112.5 |
| CN1CCCC(CNS(=O)(=O)N2CCc3ccccc3C2)C1 (stereo unspecified) | 2.763 |
| COc1ccc2c(c1)OC1(CCN(Cc3cccc(C)c3)CC1)CC2=O | 101.2 |
| CNc1nc(C2CCCN2C(C)=O)nc2c1CN(C1CCCC1)CC2 (stereo unspecified) | 121.2 |
| COc1cccc(-c2n[nH]c3c2CN(C(=O)c2ccncc2)CC3)c1 | -11.9 |
| CC(C)[C@H](Nc1nc(C2CCCC2)nc2c1cnn2C)C(N)=O | -0.02427 |
| COCCOc1ncccc1CNC(=O)N1CCOCC1 | -0.8625 |
| C=C(C)Cn1nnc(C2(NC(=O)c3ccccc3)CCCC2)n1 | -0.5972 |
| COc1ccc(C(C)N(C)Cc2c(C(C)(C)C)[nH]c3ncccc23)cc1 (stereo unspecified) | 103.1 |
| Cc1nc(C)c(CC(=O)Nc2nnc(C)s2)c(=O)[nH]1 | -6.123 |

| SMILES | Percent Effect [%] |
| --- | --- |
| CN1CCCC(N(C)C(=O)c2ccc(NC(=O)c3ccc[nH]3)cc2)C1 (stereo unspecified) | -8.212 |
| CC(C)Cc1cc(C(=O)N2CCCN(c3ncccn3)CC2)[nH]n1 | -10.26 |
| COc1ccc(OC)c(C(=O)N(C)Cc2nnc3ccccn23)c1 | 126.3 |
| CCC(CNC(=O)c1nc(=O)[nH][nH]1)Oc1ccccc1C(F)(F)F (stereo unspecified) | -3.223 |
| O=S(=O)(Nc1cnn(C2CCOCC2)c1)c1c(F)cccc1F | -13.72 |
| Cc1c(NC(=O)N(C)CCCc2cnn(C)c2)cnn1C | -9.365 |
| COC[C@@]12CCC[C@@H]1CN(C(=O)COC1CCCC1)C2 | 116 |
| Cc1ncc(C)c(N2CCC(CCc3ccccc3)(C(=O)O)CC2)n1 | 1.128 |
| CC(C)(O)c1cc(CC2(NCc3ccccc3Cl)COC2)no1 | -20.02 |
| CN(CCc1cn[nH]c1)C(=O)C1CC(=O)N(Cc2cccnc2)C1 (stereo unspecified) | 1.356 |
| Cn1ccnc1CN1C[C@@H](CN2CCCCCC2)[C@@H](CO)C1 | -5.321 |
| CCN(CC(=O)NC)C(=O)c1sc(Cc2ccccc2)nc1C | -6.036 |
| Cn1cncc1-c1nnc([C@H]2CCN(Cc3ccc(CO)o3)C2)o1 | -1.062 |
| COc1ccccc1CN(Cc1cccs1)S(=O)(=O)N(C)C(C)C | -8.287 |
| Cc1nccn1CCCC(=O)Nc1nc(C(C)C)nn1C | -14.12 |
| Cc1cc(C)c2c(N3CCC(O)(Cn4ccnc4)CC3)ncnc2n1 | 6.34 |
| CNC(=O)c1ccc(CN2CCN(C3=NCC(C)(C)S3)CC2)cc1 | 129.2 |
| C=C(C)COc1ccccc1CN1CCC(NC(C)=O)CC1 | 100.9 |
| CNc1cc2c(nn1)CCN(C(=O)c1cc(C)no1)C2 | 125.3 |
| Cc1cnc(CN2CCCC(c3nc4ccccc4n3C(C)C)C2)o1 (stereo unspecified) | -8.983 |
| Cc1n[nH]c(C2CN(CCCOc3ccc(F)cc3)CCO2)n1 (stereo unspecified) | -9.596 |
| CN1CC(=O)N(c2cnn(C)c2)CC12CCN(Cc1ccccc1)C2.O=C(O)C(F)(F)F.O=C(O)C(F)(F)F (stereo unspecified) | -7.753 |

| SMILES | Percent Effect [%] |
| --- | --- |
| CC(C)[C@H]1CN(Cc2ccccn2)C[C@@H]1NC(=O)CC1CCC1 | -7.125 |
| O=C(CCN1CCC(C(=O)c2cc(F)ccc2F)CC1)NC1CCCC1 | -34 |
| CN(C)CCOCc1nnc2n1CCN(c1cnccn1)CC2 | 1.736 |
| O=C(Nc1ccc(Cl)cn1)C1CCCN(CCc2ccncc2)C1 (stereo unspecified) | -1.04 |
| c1ccc2oc(N3CCn4c(nnc4C4CC4)C3)nc2c1 | -3.429 |
| CN(c1ncccc1CNC(=O)c1csnn1)C1CCCCC1 | 20.86 |
| Cc1nn(C)c(Cl)c1C1CCCN1C(=O)c1ccncc1 (stereo unspecified) | 76.23 |
| CO[C@@H]1CCC[C@@H](N(C)C(=O)c2cc(F)ccc2F)[C@H]1O | 130.1 |
| Cc1ncc(CNCC2CCCN2c2cccnn2)s1 (stereo unspecified) | 6.124 |
| c1csc(-c2noc(CCCNC3CCc4ncnn4C3)n2)c1 (stereo unspecified) | 7.784 |
| CN(Cc1cccnc1)C[C@H]1CC[C@@H](Cc2ccc3c(cnn3C)c2)O1 | -1.235 |
| Cc1cc2c(=O)n3c(nc2s1)CCN(Cc1[nH]cnc1C)CC3.Cl | 117 |
| CCc1nnc(CN(C)Cc2nc(-c3ccccc3Cl)oc2C)o1 | -2.214 |
| CCC(=O)N1CCN(C(=O)Nc2cccc(C#N)c2)[C@H]2CS(=O)(=O)C[C@H]21 | -1.601 |
| NC(=O)C1(CCCc2ccncc2)CCCN1 (stereo unspecified) | 96.03 |
| CC(Oc1cccc(Cl)c1)C(=O)Nc1cnn(CC(=O)NC2CC2)c1 (stereo unspecified) | 3.95 |
| Cc1ccccc1CC(=O)N1CCc2c(ncnc2N2CCOCC2)C1 | 2.572 |
| Cc1cnn(CC2CN(Cc3nc(-c4ccoc4)no3)CCO2)c1 (stereo unspecified) | -0.2172 |
| CC(C)(C)C(=O)NC(c1nccs1)C1CCN(CC2CCCCC2)CC1.Cl (stereo unspecified) | 130.3 |
| CC(C)NC(=O)N1C[C@H]2C[C@H](C(=O)NCc3ccccc3)[C@@H](C1)O2 | -9.895 |
| COCCC1(CNC(=O)NCC2CCCN(C)C2)CCC1 (stereo unspecified) | 8.648 |
| Oc1nc(N2CCOCC2)nc2c1CCN(Cc1cccc(F)c1)CC2 | 117 |

| SMILES | Percent Effect [%] |
| --- | --- |
| O=C(CCC1CC1)N1CCC(n2cc(C3(O)CCCC3)nn2)CC1 | -0.3223 |
| COCCN1CCC(CN(Cc2ccncc2)C2CCCCC2)CC1 | -7.976 |
| CC(C)c1nnsc1CN1CCc2[nH]nc(-c3ccc(Cl)cc3)c2C1 | -32.01 |
| CCN1CCN(S(=O)(=O)N2CCC(OC)CC2)[C@H]2CS(=O)(=O)C[C@H]21 | -12.77 |
| Fc1cccc(N2CCc3ncnc(N4CCOCC4)c3CC2)c1 | 24.23 |
| COC(C)(C)CNC(=O)C1CCC(=O)N(C2CCCC2)C1 (stereo unspecified) | -37.87 |
| CCS(=O)(=O)N1CCC2(CC1)CN(CC1CCOC1)c1ccccc12.O=C(O)C(F)(F)F (stereo unspecified) | 101.7 |
| CCn1c(C(=O)N2CCN(CC(C)O)CC2)cc2ccccc21 (stereo unspecified) | -3.08 |
| Cc1ccc(OCC2CCCN(Cc3ccc(CO)o3)C2)cc1 (stereo unspecified) | -15.89 |
| Cc1cc(CN(C)c2nc(-c3ccco3)nc3c2CCN(C)CC3)on1 | 70.19 |
| O=C(O)Cc1cnc(-c2c(Cl)cccc2Cl)s1 | 122.5 |
| CN(C)C[C@@H]1CCC[C@@H]2CN(c3nccc(C(F)(F)F)n3)C[C@@H]21.O=C(O)C(F)(F)F | -9.332 |
| O=C(N1CCCC1)N1C[C@@H]2CN(Cc3ccoc3)CCO[C@@H]2C1 | 26.69 |
| CCCn1nc2c(cc1=O)CN(CC(=O)N(C)c1nccs1)CC2 | -22.84 |
| CC[C@H]1CN(C(=O)C2CC2)CC[C@H]1CC(=O)NCCN1CCOCC1 | 0.8633 |
| CC(C(=O)N(C)C)S(=O)(=O)c1cc2c(cc1Cl)OCCO2 (stereo unspecified) | 4.925 |
| Cc1nc(COC[C@@]23CCC[C@@H]2CN(Cc2cnn(C)c2)C3)cs1 | 93.55 |
| Cc1nc(CN(C)C2CCN(CC3CCC3)C2)no1 (stereo unspecified) | 98.61 |
